Drawing on PubChem BioAssay (NCI), this text covers growth for 16 compounds.

This is part of a sample that, as a whole, favours compounds with a hit. Of some 83,000 tested, about 20% had one in any assay.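 48-hour exposure, single concentration, 96-well plates; percent growth endpoint where 0 means no net growth. Active: below 10.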 Unmarked numbers belong to inactive results. Active and inactive are the calls of the source.

Among the test systems are T-47D breast; BT-549 breast; MDA-MB-435 melanoma; SW-620 colon; MCF7 breast; HCT-116 colon; HCC-2998 colon; KM12 colon.
Holding throughout (experiment): NCI-60 one-dose screen, 48 h (100 = growth as untreated, 0 = no growth, -100 = all killed)
What all share (conditions): 10 µM unless noted

As for `CCNc1nc(N2CC(=O)Nc3cc(OC)ccc32)c2ccccc2n1`, the growth with T-47D breast was 11.6%; with BT-549 breast, -22.2% (active); in the assay on MDA-MB-435 melanoma it was -25.8% (active); with SW-620 colon it was 21.5%; in the assay on MCF7 breast, 3.09% (active); with HCT-116 colon, -14.1% (active). The figures for the growth with HCC-2998 colon and in the assay on KM12 colon were -20.8% (active) and 4.88% (active), respectively.

With `O=[N+]([O-])c1c(S(=O)(=O)O)cc2cc(S(=O)(=O)O)ccc2c1[N+](=O)[O-]`, the growth in the assay on T-47D breast is 109%; with BT-549 breast, 104%; in the assay with MDA-MB-435 melanoma, 105%; with SW-620 colon it was 105%; with MCF7 breast it was 97.7%; in the assay on HCT-116 colon it was 98.2%. Besides, the growth in the assay on HCC-2998 colon was 99.2%; with KM12 colon, 91.5%.

With `Oc1ccc(Cl)cc1-c1cc(-c2ccc(Cl)cc2)n[nH]1`, the growth in the assay on T-47D breast was 30.9%; in the assay with BT-549 breast it was 84%; with MDA-MB-435 melanoma, 84.9%; in the assay on SW-620 colon, 81%; with MCF7 breast, 3.03% (active); in the assay on HCT-116 colon it was 43.8%. Moreover, the growth with HCC-2998 colon is 22%; in the assay on KM12 colon, 29.6%.

With `CC(Br)C(OC(=O)c1ccccc1Cl)c1cc2c(cc1Br)OCO2` (stereo not drawn), the growth with T-47D breast was 74.9%; with BT-549 breast, 109%; in the assay on MDA-MB-435 melanoma, 75.3%; in the assay with SW-620 colon it was 84.6%; in the assay on MCF7 breast it was 95.2%; in the assay with HCT-116 colon, 66.6%. Besides, the growth was 90.7% in the assay with HCC-2998 colon and 89% in the assay on KM12 colon.

Regarding `Cc1cc(-c2ccccc2)c(C)n1Cc1ccc(Cl)cc1`, the growth was 50.5% in the assay with T-47D breast; 37.7% in the assay on BT-549 breast; -18.4% (active) in the assay with MDA-MB-435 melanoma; 22.7% in the assay with SW-620 colon; 23.5% with MCF7 breast; 15% in the assay with HCT-116 colon. For the same compound, the growth with HCC-2998 colon was 74.2%; in the assay on KM12 colon it was 27.6%.

Turning to `Cc1ccc(OCCn2c(C)nn(-c3ccc(Cl)cc3)c2=O)cc1`, the growth in the assay with T-47D breast was 104%; with BT-549 breast it was 99.8%; in the assay on MDA-MB-435 melanoma, 105%; in the assay with SW-620 colon, 106%; with MCF7 breast, 98.8%; in the assay with HCT-116 colon, 95.5%. The growth in the assay with HCC-2998 colon is 111%; in the assay with KM12 colon it was 117%.

As to `CCCCCCCCCCC/C=C\C[C@H](O)C/C=C1/C(=O)C=C[C@@H]1C/C=C\CCCC(=O)OC`, the growth is -8.92% (active) with T-47D breast; -14.2% (active) in the assay with BT-549 breast; -14.5% (active) in the assay on MDA-MB-435 melanoma; 3.33% (active) in the assay with SW-620 colon; 10.8% in the assay with MCF7 breast; -32% (active) in the assay with HCT-116 colon. Further, the growth with HCC-2998 colon is -46.5% (active); with KM12 colon, -48.5% (active).

For the compound `Cc1cc2c(C(C)C)c(O)c(O)c(C=NCCCCCCC(=O)O)c2c(O)c1-c1c(C)cc2c(C(C)C)c(O)c(O)c(C=NCCCCCCC(=O)O)c2c1O`, the growth was 26.9% in the assay with T-47D breast; 37.8% in the assay on BT-549 breast; 27.2% in the assay on MDA-MB-435 melanoma; 27.2% in the assay on SW-620 colon; 11.7% in the assay on MCF7 breast; 17.6% in the assay with HCT-116 colon. Besides, the growth is 33.5% in the assay with HCC-2998 colon and 15.7% in the assay on KM12 colon.

Consider `CN(C)c1ncc(-c2ccc(C(F)(F)F)cc2)c(NC2CCCCCC2)n1`, for which the growth is 35.1% in the assay with T-47D breast; 90.3% in the assay with BT-549 breast; 65.4% in the assay on MDA-MB-435 melanoma; 58.1% with SW-620 colon; 41.2% with MCF7 breast; 44.1% in the assay on HCT-116 colon. Also, the growth with HCC-2998 colon is 72.2%; in the assay with KM12 colon, 54.4%.

Consider `NC(=O)c1c(NC(=O)c2ccc(OCC3CCCO3)cc2)sc2c1CCCC2` (stereo not drawn), for which the growth is 80.5% with T-47D breast; 101% with BT-549 breast; 95.8% in the assay on MDA-MB-435 melanoma; 110% in the assay with SW-620 colon; 101% in the assay on MCF7 breast; 90% in the assay with HCT-116 colon. Besides, the growth in the assay on HCC-2998 colon is 113%; in the assay with KM12 colon, 66.9%.

Take `COc1ccc(S(=O)(=O)NCCNc2nccc(-c3c(-c4ccccc4)nc4sccn34)n2)cc1`: the growth in the assay on T-47D breast is 10.9%; in the assay on BT-549 breast, 34.7%; in the assay on MDA-MB-435 melanoma, 11.2%; in the assay with SW-620 colon it was 36.5%; in the assay on MCF7 breast, 4.01% (active); with HCT-116 colon it was 9.81% (active). Moreover, the growth in the assay with HCC-2998 colon is 60.7%; with KM12 colon, 9.45% (active).

As for `COc1cccc(/C=C2\SC(N3CCN(c4ccccn4)CC3)=NC2=O)c1`, the growth was 95% in the assay on T-47D breast; 112% in the assay with BT-549 breast; 108% with MDA-MB-435 melanoma; 97.9% in the assay with SW-620 colon; 94.8% with MCF7 breast; 103% in the assay with HCT-116 colon. For the same compound, the growth in the assay on HCC-2998 colon is 99.4%; with KM12 colon, 97.4%.

With `COc1ccc(-c2nnc(COc3ccc(NC(=O)Nc4ccc(Cl)c(C(F)(F)F)c4)cc3F)o2)cc1`, the growth is 9.17% (active) with T-47D breast; -2.18% (active) in the assay on BT-549 breast; 4.03% (active) in the assay with MDA-MB-435 melanoma; 9.95% (active) in the assay on SW-620 colon; 2.31% (active) with MCF7 breast; 4.43% (active) in the assay with HCT-116 colon. Also, the growth in the assay on HCC-2998 colon was 13.8%; with KM12 colon, 4.64% (active).

`COc1cc(C2C=C(C)N=C3SC=CN32)cc(OC)c1OC` (stereo not drawn): the growth is 98.8% in the assay on T-47D breast; 106% in the assay with BT-549 breast; 98.6% in the assay with MDA-MB-435 melanoma; 111% with SW-620 colon; 93.3% with MCF7 breast; 101% with HCT-116 colon. Besides, the values for the growth in the assay on HCC-2998 colon and in the assay with KM12 colon were 106% and 111%, respectively.

In the case of `O=Nc1c(-c2c(O)[nH]c3ccc([N+](=O)[O-])cc23)[nH]c2ccc(O)cc12`, the growth in the assay on T-47D breast is 16.8%; in the assay with BT-549 breast, 4.59% (active); in the assay on MDA-MB-435 melanoma, 9.35% (active); with SW-620 colon, 3.18% (active); in the assay on MCF7 breast, 2.75% (active); in the assay on HCT-116 colon, 2.29% (active). Moreover, the growth is 8.93% (active) with HCC-2998 colon and -33% (active) with KM12 colon.

In the case of `COc1ccc(-c2nnc(COc3ccc(NS(=O)(=O)c4ccc(OC)cc4)cc3F)o2)cc1`, the growth in the assay with T-47D breast was 31.6%; with BT-549 breast, 84.7%; with MDA-MB-435 melanoma it was 81.4%; in the assay on SW-620 colon, 94.3%; in the assay with MCF7 breast, 69.5%; with HCT-116 colon it was 67.2%. In addition, the growth in the assay with HCC-2998 colon is 93.1%; in the assay on KM12 colon, 73.4%.
